Assay outcomes (PubChem BioAssay)
The entries come from a sample that favours hits as a whole.
VACV Venus inh: inhibitors of vaccinia virus (Venus reporter) | Vaccinia virus Venus reporter expression, fluorescence | Potency, µM (doses to about 36.5 µM), for the others: top-dose activity change, negative = inhibition, hits mostly inhibitors | actives 0.46% (n = 330,000) | AID 720580; calls by dose curve; tested in A549 cells; further: potency means the concentration at half of the fitted maximal effect; on the % scale 0 is the no-effect control and ±100 the full control effect; nearly all actives have a fitted effect of over 30% in size
CHX counter: counter-screen for Shiga toxin inhibitors: cycloheximide protein synthesis inhibition. cell reporter, cycloheximide protein synthesis inhibition counterscreen. max response, %. actives 12% (n = 300,000). AID 2314; in the data active means max response mostly above about 13%, no sharp cut-off; inactive means mostly below about 14%; further: read at 38.3 µM for the half of the compounds with a filed dose; 0% is about no effect
Lassa entry inh: blocks Lassa virus binding to or entry into cells; actives 1.2% (n = 300,000); Lassa virus pseudotype entry inhibition, cell reporter; AID 540256; Potency, µM (top dose mostly 37.9 µM), for the others: at the highest dose activity change, negative = inhibition, hits mostly inhibitors; calls by dose curve; tested in HEK293 cells; further: potency means the concentration at half of the fitted maximal effect; on the % scale 0 is the no-effect control and ±100 the full control effect; nearly all actives have a fitted effect of over 50% in size
VACV mCherry inh: inhibitors of vaccinia virus infection (mCherry reporter signal); Vaccinia virus mCherry reporter infection, fluorescence; Potency, µM (top dose mostly 36.5 µM), inactives show at the top dose activity change, negative = inhibition, usual class: inhibitors; actives 0.63% (n = 310,000); AID 720579; calls by dose curve; tested in A549 cells; further: potency means the concentration at half of the fitted maximal effect; on the % scale 0 is the no-effect control and ±100 the full control effect; nearly all actives have a fitted effect of over 35% in size
Marburg entry inh: blocks Marburg virus binding to or entry into cells. Marburg virus pseudotyped entry inhibition, cell reporter. Potency, µM (series often up to 37.8 µM), inactives show top-dose activity change, negative = inhibition, usual class: inhibitors. actives 1.8% (n = 300,000). AID 540276; calls by dose curve; tested in HEK293 cells; further: potency means the concentration at half of the fitted maximal effect; on the % scale 0 is the no-effect control and ±100 the full control effect
Shiga toxin inh: inhibitors of Shiga toxin in Vero cells; Vero cells, Shiga toxin protein synthesis inhibition reporter; inhibition, % at 38.7 µM; actives 9.2% (n = 290,000); AID 2315; in the data active means inhibition mostly above about 28%, no sharp cut-off; inactive means mostly below about 43%; further: 0% is about no effect
The depositor's hits bear a star; i = inactive; ? = inconclusive; / = not tested or not shown; [ ] = remark or other dose.

SMILES	VACV Venus inh	CHX counter	Lassa entry inh	VACV mCherry inh	Marburg entry inh	Shiga toxin inh
O=C(c1ccc2c(=O)n3c(nc2c1)CCCCC3)N1CCCCC1	-10%	21*	15%[46.1 µM]	-7%	2%[46.1 µM]	-1
CCc1cccc(N2C(=O)N(Cc3c(F)cccc3Cl)c3ccccc3S2(=O)=O)c1	2%	/	-13%[46.1 µM]	i	/	/
Cc1ccc(-c2nc3ccccc3s2)cc1S(=O)(=O)N1CCCC1	-26%	30*	9%	i	?	43
CCCN1C(=O)/C(=C2\SC(N3CCCCC3)=NC2=O)c2ccccc21	?	46*	?	?	?	68*
O=C(NCCn1cc(SCC(=O)N2CCOCC2)c2ccccc21)c1ccccc1	-4%	19*	/	i	/	37*
COc1cc(/C=C/c2nc3ccccc3c(=O)[nH]2)ccc1OC(F)F	/	29*	/	/	/	47
Cc1cc(C(=O)CSc2nnnn2-c2ccccc2)c(C)n1-c1ccc2c(c1)OCO2	-13%	29*	6.5µM*	-12%	?	50*
Cc1nc2nc(CCNS(=O)(=O)c3ccc(Cl)cc3)cn2nc1C	/	11	/	/	/	-2
Cc1ccc(C(=O)N/N=C\c2cc3c(cc2Br)OCO3)s1	?	-1	11µM*	-21%	?	15
O=C(NCc1nnc(SCC(=O)N2CCN(c3ccccc3)CC2)o1)c1c(F)cccc1Cl	-10%	-3	/	0%	/	-6
COc1cccc(NC(=O)C2Cc3ccccc3CN2C(=O)c2ccco2)c1 (stereo not drawn)	4%	54*	10%[46.1 µM]	-23%	?	79*
Cn1c(SCc2cccc(F)c2)nnc1-c1ccccn1	/	36*	?	/	4%	58*
Cc1ccc(-c2cc3ncc4c(n3n2)-c2cc(Cl)ccc2OC4)cc1	-9%	/	22%[46.1 µM]	-12%	-1%[46.1 µM]	/
